This is part of a sample that, as a whole, favours compounds with a hit. Of some 83,000 tested, about 20% had one in any assay.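 Single-dose data. Exposure time 48 hours. Values below 10 considered active.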
Columns and labels:
Experiment in all cases: NCI-60 one-dose screen, 48 h (100 = growth as untreated, 0 = no growth, -100 = all killed)
NCI-H23 lung = details: 10 µM unless noted
NCI-H226 lung = details: 10 µM unless noted
NCI-H322M lung = details: 10 µM unless noted
HOP-62 NSCLC = details: 10 µM unless noted
NCI-H460 lung = details: 10 µM unless noted
786-0 renal = details: 10 µM unless noted
MDA-MB-231 breast = details: 10 µM unless noted
SF-268 CNS = details: 10 µM unless noted
SF-539 CNS = details: 10 µM unless noted
HCT-15 colon = details: 10 µM
U251 CNS = details: 10 µM unless noted
PC-3 prostate = details: 10 µM unless noted
SK-MEL-28 melanoma = details: 10 µM unless noted
SN12C renal = details: 10 µM unless noted
HS 578T breast = details: 10 µM unless noted
NCI/ADR-RES ovarian = details: 10 µM unless noted
SW-620 colon = details: 10 µM unless noted
MCF7 breast = details: 10 µM unless noted
HCT-116 colon = details: 10 µM unless noted
KM12 colon = details: 10 µM unless noted

Measured: growth

COc1cc(N(CCCl)CCCl)ccc1C=Nc1ccccc1C(=O)O
inactive: NCI-H23 lung 101% | NCI-H226 lung 94.7% | NCI-H322M lung 95.7% | HOP-62 NSCLC 110% | NCI-H460 lung 81.1% | 786-0 renal 110% | MDA-MB-231 breast 96.8% | SF-268 CNS 103% | SF-539 CNS 102% | HCT-15 colon 97.7% | U251 CNS 95.8% | PC-3 prostate 90.3% | SK-MEL-28 melanoma 94.3% | SN12C renal 99.2% | HS 578T breast 81.5% | NCI/ADR-RES ovarian 102% | SW-620 colon 91.6% | MCF7 breast 93.7% | HCT-116 colon 108% | KM12 colon 71.1%

CCN(CC)CCOc1c(C(C)C)cccc1C(C)C
inactive: NCI-H23 lung 104% | NCI-H226 lung 111% | NCI-H322M lung 88.3% | HOP-62 NSCLC 96.7% | NCI-H460 lung 112% | 786-0 renal 99.6% | MDA-MB-231 breast 109% | SF-268 CNS 107% | SF-539 CNS 116% | HCT-15 colon 98.4% | U251 CNS 98.6% | PC-3 prostate 101% | SK-MEL-28 melanoma 92.1% | SN12C renal 105% | HS 578T breast 110% | NCI/ADR-RES ovarian 101% | SW-620 colon 106% | MCF7 breast 94.2% | HCT-116 colon 95.2% | KM12 colon 99.3%

CCOC(=O)Nc1cc(Cl)c([N+](=O)[O-])c(NC(=O)OCC)n1
inactive: NCI-H23 lung 87.8% | NCI-H226 lung 100% | NCI-H322M lung 97.1% | HOP-62 NSCLC 126% | NCI-H460 lung 109% | 786-0 renal 104% | MDA-MB-231 breast 108% | SF-268 CNS 75.2% | SF-539 CNS 107% | U251 CNS 102% | PC-3 prostate 92.2% | SK-MEL-28 melanoma 79% | SN12C renal 96.5% | HS 578T breast 106% | NCI/ADR-RES ovarian 102% | SW-620 colon 71.3% | MCF7 breast 51.4% | HCT-116 colon 53.5% | KM12 colon 71.3%
